# Reference: PubChem BioAssay AID2476 (The Scripps Research Institute Molecular Screening Center, 2010)
# A number with no mark means an inactive call. The rule behind the calls is not given here.
# Assay: DNA binding via dye displacement – biochemical, fluorescence, dose response, counter-screen for HCV NS3 helicase inhibitor project, late-stage follow-up (AID 2476)
# Conditions: DNA fluorescent intercalator displacement
row,SMILES,IC50
1,COc1cc(C2C(C(=O)c3ccc(C)o3)=C(O)C(=O)N2c2cc(C)on2)ccc1OCc1ccccc1 (configuration not stated),> 79.4 µM
2,COc1ccc(C=NNC(=O)c2cc(O)c(O)c(O)c2)cc1COc1ccc(C(=O)OCC(C)C)cc1,> 79.4 µM
3,COc1cccc(-n2c(SCc3cc(=O)oc4cc(O)c(O)cc34)nc3ccccc3c2=O)c1,> 79.4 µM
4,CCCCCOc1ccc(C2C(C(=O)c3ccc(C)o3)=C(O)C(=O)N2c2cc(C)on2)cc1 (configuration not stated),> 79.4 µM
5,CCOc1cccc(C2C(C(=O)c3ccc(C)o3)=C(O)C(=O)N2Cc2ccccc2)c1 (configuration not stated),> 79.4 µM
6,Cc1ccc(C(=O)C2=C(O)C(=O)N(Cc3ccco3)C2c2cccc(Cl)c2)o1 (configuration not stated),> 79.4 µM
7,Cc1cc(N2C(=O)C(O)=C(C(=O)c3ccc(C)o3)C2c2ccc(OCc3ccccc3)cc2)no1 (configuration not stated),> 79.4 µM
